The results in this text go back to PubChem BioAssay (EPA / NIEHS).

Assay [1] deals with rat Serotonin Transporter (SERT), Slc6a4 (gene 25553) (UniProt P31652). Description: NVS_TR_rSERT: NovaScreen (NVS) Transporter Assay for rat Serotonin Transporter (SERT) (AID 2283375). In outline:
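Rat forebrain membranes; radioligand displacement at SERT read by filter-based scintillation counting, 1 h after dosing. Screened in duplicate at 25 uM, actives then run in concentration series; loss of signal versus DMSO baseline.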

Assay [2] deals with Agonist Androgen Response Element (ARE), AR (gene 367) (UniProt P10275). In words: OT_AR_ARELUC_AG_1440: Odyssey Thera (OT) 24-hour CHO-K1 Luciferase Assay for Agonist Androgen Response Element (ARE) (AID 2283379). In outline:
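Readout: luciferase bioluminescence from CHO-K1 ARE-luc cells, measured 24 h post-dosing; agonism = increased mean luminescence vs DMSO controls, fitted in positive direction.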

Assay [3] has as its target Estrogen receptor beta (Homo sapiens) (UniProt Q92731). Description: OT_ER_ERbERb_1440: Odyssey Thera (OT) 24-hour HEK293T Protein-Complementation Assay for Estrogen Receptor-beta/-beta Homodimer (AID 2283380).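 Note: fluorescence gain from ER beta LBD homodimer complementation read by laser scanning cytometry; scored as signal increase over DMSO baseline for both agonists and antagonists.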 In outline:
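Fluorescence increase, nuclear for agonists or whole-cell for antagonists, relative to DMSO vehicle, quantified by laser scanning cytometer after fixation and Draq5 staining. Readout from 24 h treatment of HEK293T cells carrying complementation-paired ER beta LBD (aa 310-547).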

The target of assay [4] is Estrogen receptor (Homo sapiens) (UniProt P03372). In words: OT_ERa_GFPERaERE_0480: Odyssey Thera (OT) 8-hour HeLa Transcription Induction Assay for Estrogen Receptor (AID 2283381; active = hit-call score of the fitted dose curve at least 0.9, where 1 is the maximum; inactive = score below 0.9). In outline: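 Human cervical HeLa cells were treated for 8 hours, after which ERE-driven GFP induction was measured by fluorescence microscopy; increases over DMSO baseline defined activity.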

For assay [5] the target is unchanged. In words: OT_ERa_GFPERaERE_0120: Odyssey Thera (OT) 2-hour HeLa Transcription Induction Assay for Estrogen Receptor (AID 2283382). In outline: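 Cells (human cervical HeLa) receive compound, incubate 2 hours, then are imaged for fluorescent reporter induction. Images are quantified by high content analysis, and activity is fitted as gain of signal against DMSO.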

In assay [6] the target is mouse Estrogen Receptor alpha (Era), Esr1 (gene 13982) (UniProt P19785). Description: NVS_NR_mERa: NovaScreen (NVS) Nuclear Receptor Binding Assay for mouse Estrogen Receptor alpha (Era) (AID 2283378).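 Note: hit means loss of bound radioligand signal relative to DMSO.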 Put shortly: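 Cell-free radioligand competitive displacement binding, read by filter-based scintillation counting 18 h after dosing. Primary screen run in duplicate at 25 uM, actives retested in concentration series; loss of signal versus DMSO.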

Records with an inconclusive call do not appear. The source made the active and inactive calls. Rule for the calls, unless noted: active = hit-call score of the fitted dose curve at least 0.9, where 1 is the maximum; inconclusive = response in the unintended direction; inactive = score below 0.9.

Sequence of Estrogen receptor beta (Homo sapiens) (Q92731 whole entry, looked up, the tested form may be a part): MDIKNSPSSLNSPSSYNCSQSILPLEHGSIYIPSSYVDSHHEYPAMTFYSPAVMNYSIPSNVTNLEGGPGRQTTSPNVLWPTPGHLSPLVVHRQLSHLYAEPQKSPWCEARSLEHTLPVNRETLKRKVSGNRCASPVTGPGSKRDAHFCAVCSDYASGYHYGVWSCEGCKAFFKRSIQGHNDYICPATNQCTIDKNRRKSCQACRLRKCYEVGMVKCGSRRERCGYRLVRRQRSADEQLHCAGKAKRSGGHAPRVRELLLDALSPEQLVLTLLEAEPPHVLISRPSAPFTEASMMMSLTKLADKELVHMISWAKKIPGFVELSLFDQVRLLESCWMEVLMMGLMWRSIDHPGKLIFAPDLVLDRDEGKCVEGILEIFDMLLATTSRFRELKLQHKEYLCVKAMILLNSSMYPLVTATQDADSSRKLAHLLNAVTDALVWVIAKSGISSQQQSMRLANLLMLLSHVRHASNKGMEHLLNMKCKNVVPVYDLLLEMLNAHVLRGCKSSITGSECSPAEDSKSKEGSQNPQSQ
Sequence of mouse Estrogen Receptor alpha (Era), Esr1 (gene 13982) (P19785 whole entry, looked up): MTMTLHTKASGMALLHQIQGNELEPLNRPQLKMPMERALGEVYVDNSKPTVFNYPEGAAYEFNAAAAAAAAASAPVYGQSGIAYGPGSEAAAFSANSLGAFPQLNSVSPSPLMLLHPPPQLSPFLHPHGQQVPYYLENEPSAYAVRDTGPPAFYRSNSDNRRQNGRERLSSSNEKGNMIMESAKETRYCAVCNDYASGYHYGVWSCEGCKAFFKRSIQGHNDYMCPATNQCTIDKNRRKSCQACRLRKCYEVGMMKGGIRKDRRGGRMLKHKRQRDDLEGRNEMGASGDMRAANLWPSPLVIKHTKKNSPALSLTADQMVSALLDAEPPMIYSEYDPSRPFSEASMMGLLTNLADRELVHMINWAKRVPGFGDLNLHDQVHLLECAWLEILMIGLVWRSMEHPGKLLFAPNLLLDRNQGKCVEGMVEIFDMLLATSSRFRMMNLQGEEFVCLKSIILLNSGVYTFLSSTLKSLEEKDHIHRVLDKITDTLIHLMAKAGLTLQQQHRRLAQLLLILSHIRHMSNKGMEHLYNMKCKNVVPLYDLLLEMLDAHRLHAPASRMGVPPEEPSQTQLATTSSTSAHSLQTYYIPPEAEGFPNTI
Sequence of Estrogen receptor (Homo sapiens) (P03372 whole entry, looked up): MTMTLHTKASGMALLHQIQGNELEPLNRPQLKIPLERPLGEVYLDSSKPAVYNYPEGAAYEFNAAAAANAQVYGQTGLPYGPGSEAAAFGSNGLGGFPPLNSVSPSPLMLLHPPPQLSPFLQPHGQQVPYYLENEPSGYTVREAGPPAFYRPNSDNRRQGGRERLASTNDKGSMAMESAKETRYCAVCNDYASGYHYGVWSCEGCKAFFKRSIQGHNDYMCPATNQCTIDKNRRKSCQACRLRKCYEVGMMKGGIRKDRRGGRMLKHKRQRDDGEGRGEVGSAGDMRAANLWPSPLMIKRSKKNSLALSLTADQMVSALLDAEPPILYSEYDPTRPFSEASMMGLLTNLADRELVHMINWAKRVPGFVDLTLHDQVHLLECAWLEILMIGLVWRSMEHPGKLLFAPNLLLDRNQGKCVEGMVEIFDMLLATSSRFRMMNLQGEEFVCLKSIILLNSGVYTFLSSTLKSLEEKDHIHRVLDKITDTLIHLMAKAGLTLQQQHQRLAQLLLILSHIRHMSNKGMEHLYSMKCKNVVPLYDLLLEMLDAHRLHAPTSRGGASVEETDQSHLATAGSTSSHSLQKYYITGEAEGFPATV
Sequence of Agonist Androgen Response Element (ARE), AR (gene 367) (P10275 whole entry, looked up): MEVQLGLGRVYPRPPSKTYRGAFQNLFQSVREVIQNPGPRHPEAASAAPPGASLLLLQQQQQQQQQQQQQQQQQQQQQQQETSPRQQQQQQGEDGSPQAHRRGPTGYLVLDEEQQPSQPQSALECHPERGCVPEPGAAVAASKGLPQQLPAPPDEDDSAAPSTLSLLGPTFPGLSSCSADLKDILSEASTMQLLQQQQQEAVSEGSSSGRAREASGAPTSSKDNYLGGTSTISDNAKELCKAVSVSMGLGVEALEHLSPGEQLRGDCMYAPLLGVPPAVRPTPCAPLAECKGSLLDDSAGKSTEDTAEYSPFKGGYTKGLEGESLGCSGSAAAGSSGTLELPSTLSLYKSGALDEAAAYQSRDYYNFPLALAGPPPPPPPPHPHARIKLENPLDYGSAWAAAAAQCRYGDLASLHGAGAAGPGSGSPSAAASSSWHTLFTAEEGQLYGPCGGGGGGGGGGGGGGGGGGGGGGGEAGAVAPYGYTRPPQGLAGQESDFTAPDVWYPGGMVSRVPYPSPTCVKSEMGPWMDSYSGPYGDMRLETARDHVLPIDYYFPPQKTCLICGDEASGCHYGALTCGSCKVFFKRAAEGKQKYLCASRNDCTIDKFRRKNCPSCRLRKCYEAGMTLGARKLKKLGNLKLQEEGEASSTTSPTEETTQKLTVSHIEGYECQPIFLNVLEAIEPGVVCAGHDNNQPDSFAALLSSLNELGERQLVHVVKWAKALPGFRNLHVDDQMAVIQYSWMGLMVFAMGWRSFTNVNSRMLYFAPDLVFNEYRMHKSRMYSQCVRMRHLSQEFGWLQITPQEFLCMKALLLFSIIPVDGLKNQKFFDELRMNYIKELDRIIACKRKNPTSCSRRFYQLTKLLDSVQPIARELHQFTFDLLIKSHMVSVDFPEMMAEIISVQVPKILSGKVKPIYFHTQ
Sequence of rat Serotonin Transporter (SERT), Slc6a4 (gene 25553) (P31652 whole entry, looked up): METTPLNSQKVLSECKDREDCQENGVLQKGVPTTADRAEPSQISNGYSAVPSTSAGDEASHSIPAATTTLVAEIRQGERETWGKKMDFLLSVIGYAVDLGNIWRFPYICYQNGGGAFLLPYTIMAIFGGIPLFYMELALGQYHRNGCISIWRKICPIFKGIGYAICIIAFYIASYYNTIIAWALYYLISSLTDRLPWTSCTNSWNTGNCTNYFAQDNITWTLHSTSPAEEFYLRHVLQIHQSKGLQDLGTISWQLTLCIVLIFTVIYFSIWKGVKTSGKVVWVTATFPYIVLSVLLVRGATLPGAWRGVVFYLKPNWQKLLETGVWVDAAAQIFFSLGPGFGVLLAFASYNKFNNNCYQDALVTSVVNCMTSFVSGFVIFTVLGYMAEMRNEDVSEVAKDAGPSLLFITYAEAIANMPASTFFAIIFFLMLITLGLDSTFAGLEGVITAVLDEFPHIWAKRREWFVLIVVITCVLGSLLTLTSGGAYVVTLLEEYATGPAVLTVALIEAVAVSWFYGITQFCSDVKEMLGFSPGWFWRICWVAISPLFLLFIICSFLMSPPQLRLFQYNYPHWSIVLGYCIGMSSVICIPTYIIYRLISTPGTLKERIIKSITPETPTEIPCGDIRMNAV

A word on the AC50: it is the concentration at which the activity in the assay is half-maximal. Regarding `Nc1ccc([N+](=O)[O-])cc1Cl`, the AC50 in assay [1] was 0.0449 µM (active).
On the same count and under the same terms, the value for `Oc1ccc(I)cc1` was 2.5 µM (active).
Take `CC(C)(C)N(NC(=O)c1ccc(Cl)cc1)C(=O)c1ccccc1`: the compound was called inactive in assay [2], in assay [3], in assay [4] and in assay [5].
With `CCCCc1ccc(O)cc1`, the compound was called inactive in assay [6], in assay [4] and in assay [5]. In assay [3], the AC50 is 19.6 µM (active).
`CCCCOCCOP(=O)(OCCOCCCC)OCCOCCCC`: the compound was called inactive in assay [3], in assay [4] and in assay [5].
As for `O=C(O)C1C(C(=O)O)C2(Cl)C(Cl)=C(Cl)C1(Cl)C2(Cl)Cl` (stereo not drawn), the outcome in assay [3], in assay [4] and in assay [5] was inactive.
Take `CCOS(=O)(=O)OCC`: the compound was classed as inactive in assay [3], in assay [4] and in assay [5].
Regarding `CCN(CC)c1ccccc1`, the outcome in assay [2], in assay [3], in assay [4] and in assay [5] was inactive.
Turning to `Nc1cc2c3c(c1)C(c1ccccc1)=N[C@@H](NC(=O)c1cccnc1)C(=O)N3CC2`, the compound was called inactive in assay [3], in assay [4] and in assay [5].
Regarding `O=C(CBr)OCc1ccccc1`, the compound was classed as inactive in assay [3], in assay [4] and in assay [5].
Take `c1ccc2c(c1)sc1ccccc12`: the call in assay [4] and in assay [5] was inactive.
Take `Cc1ccc(O)cc1C`: the call in assay [3], in assay [4] and in assay [5] was inactive.
Turning to `COC(N)=O`, the call in assay [3], in assay [4] and in assay [5] was inactive.
With `CCCCOCC1CO1` (stereo not drawn), the compound was classed as inactive in assay [4] and in assay [5].
With `Cc1cccc(N)c1`, the result in assay [4] and in assay [5] was inactive.
As for `O=C(O)CF`, the outcome in assay [3], in assay [4] and in assay [5] was inactive.
Regarding `O=[N+]([O-])c1ccccc1`, the outcome in assay [6], in assay [3], in assay [4] and in assay [5] was inactive.
`Cc1ccc([N+](=O)[O-])cc1C`: the compound was called inactive in assay [3], in assay [4] and in assay [5].
Take `ClC(Cl)c1ccccc1`: the outcome in assay [4] and in assay [5] was inactive.
As for `CCOC(=O)c1ccccc1C(=O)OCC`, the compound was classed as inactive in assay [4] and in assay [5].
For the compound `CC(C)(C)OOC(C)(C)C`, the call in assay [3], in assay [4] and in assay [5] was inactive.
On to `CCCCN(CCCC)N=O`, for which the outcome in assay [3], in assay [4] and in assay [5] was inactive.
In the case of `CCCCC(CC)COC(=O)c1c(Br)c(Br)c(Br)c(Br)c1C(=O)OCC(CC)CCCC` (stereo not drawn), the result in assay [3], in assay [4] and in assay [5] was inactive.
Consider `[N-]=[N+]=[N-]`, for which the compound was classed as inactive in assay [2], in assay [4] and in assay [5].
On to `CN(C)C(=O)Cl`, for which the outcome in assay [4] and in assay [5] was inactive.
As to `CCOP(=S)(Oc1ccc([N+](=O)[O-])cc1)c1ccccc1` (stereo not drawn), the outcome in assay [6] and in assay [3] was inactive. Moreover, the AC50 in assay [4] is 12.7 µM (active); in assay [5], 18.4 µM (active).
For `CCCCc1ccccc1`, the outcome in assay [3], in assay [4] and in assay [5] was inactive.
`c1cc2c3c(cccc3c1)CC2`: the call in assay [2], in assay [3], in assay [4] and in assay [5] was inactive.
As for `FC(F)(F)c1ccc(Cl)cc1`, the result in assay [3], in assay [4] and in assay [5] was inactive.
Turning to `CCCCC(CC)COP(=O)(Oc1ccccc1)Oc1ccccc1` (stereo not drawn), the compound was classed as inactive in assay [2], in assay [3], in assay [4] and in assay [5].
`O=NN1CCCC1`: the AC50 in assay [3] is 50 µM (active). Besides, the compound was called inactive in assay [4] and in assay [5].
Regarding `CCOc1ccc(C(C)(C)COCc2cccc(Oc3ccccc3)c2)cc1`, the compound was classed as inactive in assay [3], in assay [4] and in assay [5].
In the case of `Cc1ccc(N)cc1N`, the call in assay [3], in assay [4] and in assay [5] was inactive.
With `COCCOCCO`, the result in assay [3], in assay [4] and in assay [5] was inactive.
Turning to `CCOP(=S)(OCC)SCSCC`, the compound was called inactive in assay [3], in assay [4] and in assay [5].
Regarding `O=S1(=O)OCC2C(CO1)C1(Cl)C(Cl)=C(Cl)C2(Cl)C1(Cl)Cl` (stereo not drawn), the call in assay [3], in assay [4] and in assay [5] was inactive.
Turning to `CCOC(=O)c1ccccc1N`, the result in assay [3], in assay [4] and in assay [5] was inactive.
With `CCCN(CCC)c1c([N+](=O)[O-])cc(C(C)C)cc1[N+](=O)[O-]`, the outcome in assay [6] and in assay [5] was inactive. In addition, the AC50 in assay [3] was 7.26 µM (active); in assay [4], 12.2 µM (active).
As to `Nc1ccc(Cl)cc1`, the compound was classed as inactive in assay [4] and in assay [5].
For `CC(Cl)(Cl)C(=O)O`, the result in assay [6], in assay [3], in assay [4] and in assay [5] was inactive.
